Positions count from the first letter of the chain named. In all, about 16,000 sequences were measured (“ka relative to ugcaugu”: median about 0.096, highest 2% from about 0.35 on). This is one part of a sample in which the highest values are shown more often than they occur.
T1: RBFOX1 RRM RbFoxmut (Fox-RRM*) (Homo sapiens, UniProt Q9NWB1 109-208, R118D;E147R;N151S;E152T)
T1 sequence: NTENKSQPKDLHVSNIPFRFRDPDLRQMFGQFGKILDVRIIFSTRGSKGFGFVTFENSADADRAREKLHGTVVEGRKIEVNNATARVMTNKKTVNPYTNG

B1: GUGUCUU (DNA:RNA)
RNA: GGGAGACCGGAAUUCAGAUUGUCCGUGUCUUUUAAAUCCCGUCGUAGCCACCA
DNA 1: CAATCTGAATTCCGGTCTCCC
DNA 2: TGGTGGCTACGACGGGATT
B2: UGAUGGG (DNA:RNA)
RNA: B1 RNA with G25U, U26G, G27A, C29G, U30G, U31G
DNA 1: CAATCTGAATTCCGGTCTCCC
DNA 2: TGGTGGCTACGACGGGATT
B3: GGUGGAC (DNA:RNA)
RNA: B1 RNA with U26G, G27U, U28G, C29G, U30A, U31C
DNA 1: CAATCTGAATTCCGGTCTCCC
DNA 2: TGGTGGCTACGACGGGATT
B4: CGCAACA (DNA:RNA)
RNA: GGGAGACCGGAAUUCAGAUUGUCCCGCAACAUUAAAUCCCGUCGUAGCCACCA
DNA 1: CAATCTGAATTCCGGTCTCCC
DNA 2: TGGTGGCTACGACGGGATT
B5: GCACAGC (DNA:RNA)
RNA: B4 RNA with C25G, G26C, C27A, A28C, C30G, A31C
DNA 1: CAATCTGAATTCCGGTCTCCC
DNA 2: TGGTGGCTACGACGGGATT
B6: GCGAUGU (DNA:RNA)
RNA: B1 RNA with U26C, U28A, C29U, U30G
DNA 1: CAATCTGAATTCCGGTCTCCC
DNA 2: TGGTGGCTACGACGGGATT
B7: CUCAAAA (DNA:RNA)
RNA: B4 RNA with G26U, C30A
DNA 1: CAATCTGAATTCCGGTCTCCC
DNA 2: TGGTGGCTACGACGGGATT
B8: UCGUCGU (DNA:RNA)
RNA: B1 RNA with G25U, U26C, U30G
DNA 1: CAATCTGAATTCCGGTCTCCC
DNA 2: TGGTGGCTACGACGGGATT
B9: UUGUCGU (DNA:RNA)
RNA: B1 RNA with G25U, U30G
DNA 1: CAATCTGAATTCCGGTCTCCC
DNA 2: TGGTGGCTACGACGGGATT
B10: GUCCGUG (DNA:RNA)
RNA: B1 RNA with G27C, U28C, C29G, U31G
DNA 1: CAATCTGAATTCCGGTCTCCC
DNA 2: TGGTGGCTACGACGGGATT
B11: UUGUACG (DNA:RNA)
RNA: B1 RNA with G25U, C29A, U30C, U31G
DNA 1: CAATCTGAATTCCGGTCTCCC
DNA 2: TGGTGGCTACGACGGGATT
B12: GUGUCCC (DNA:RNA)
RNA: B1 RNA with U30C, U31C
DNA 1: CAATCTGAATTCCGGTCTCCC
DNA 2: TGGTGGCTACGACGGGATT
B13: GUGUACG (DNA:RNA)
RNA: B1 RNA with C29A, U30C, U31G
DNA 1: CAATCTGAATTCCGGTCTCCC
DNA 2: TGGTGGCTACGACGGGATT
B14: UCGUUUG (DNA:RNA)
RNA: B1 RNA with G25U, U26C, C29U, U31G
DNA 1: CAATCTGAATTCCGGTCTCCC
DNA 2: TGGTGGCTACGACGGGATT
B15: GUGUGUG (DNA:RNA)
RNA: B1 RNA with C29G, U31G
DNA 1: CAATCTGAATTCCGGTCTCCC
DNA 2: TGGTGGCTACGACGGGATT
B16: GUACGUG (DNA:RNA)
RNA: B1 RNA with G27A, U28C, C29G, U31G
DNA 1: CAATCTGAATTCCGGTCTCCC
DNA 2: TGGTGGCTACGACGGGATT
B17: UUGUUGU (DNA:RNA)
RNA: B1 RNA with G25U, C29U, U30G
DNA 1: CAATCTGAATTCCGGTCTCCC
DNA 2: TGGTGGCTACGACGGGATT
B18: UUGUUUG (DNA:RNA)
RNA: B1 RNA with G25U, C29U, U31G
DNA 1: CAATCTGAATTCCGGTCTCCC
DNA 2: TGGTGGCTACGACGGGATT
B19: UCGUUUU (DNA:RNA)
RNA: B1 RNA with G25U, U26C, C29U
DNA 1: CAATCTGAATTCCGGTCTCCC
DNA 2: TGGTGGCTACGACGGGATT
B20: UUAGCGG (DNA:RNA)
RNA: B1 RNA with G25U, G27A, U28G, U30G, U31G
DNA 1: CAATCTGAATTCCGGTCTCCC
DNA 2: TGGTGGCTACGACGGGATT
B21: AGAGGUC (DNA:RNA)
RNA: B4 RNA with C25A, C27A, A28G, A29G, C30U, A31C
DNA 1: CAATCTGAATTCCGGTCTCCC
DNA 2: TGGTGGCTACGACGGGATT
B22: CCAGAUU (DNA:RNA)
RNA: B4 RNA with G26C, C27A, A28G, C30U, A31U
DNA 1: CAATCTGAATTCCGGTCTCCC
DNA 2: TGGTGGCTACGACGGGATT
B23: UUCCUGU (DNA:RNA)
RNA: B1 RNA with G25U, G27C, U28C, C29U, U30G
DNA 1: CAATCTGAATTCCGGTCTCCC
DNA 2: TGGTGGCTACGACGGGATT
B24: GGACAAA (DNA:RNA)
RNA: B4 RNA with C25G, C27A, A28C, C30A
DNA 1: CAATCTGAATTCCGGTCTCCC
DNA 2: TGGTGGCTACGACGGGATT
B25: CCCAACC (DNA:RNA)
RNA: B4 RNA with G26C, A31C
DNA 1: CAATCTGAATTCCGGTCTCCC
DNA 2: TGGTGGCTACGACGGGATT
B26: GCCACAA (DNA:RNA)
RNA: B4 RNA with C25G, G26C, A29C, C30A
DNA 1: CAATCTGAATTCCGGTCTCCC
DNA 2: TGGTGGCTACGACGGGATT
B27: UGUAAGU (DNA:RNA)
RNA: B4 RNA with C25U, C27U, C30G, A31U
DNA 1: CAATCTGAATTCCGGTCTCCC
DNA 2: TGGTGGCTACGACGGGATT
B28: UCAGUAU (DNA:RNA)
RNA: B1 RNA with G25U, U26C, G27A, U28G, C29U, U30A
DNA 1: CAATCTGAATTCCGGTCTCCC
DNA 2: TGGTGGCTACGACGGGATT
B29: AUUAGAG (DNA:RNA)
RNA: B4 RNA with C25A, G26U, C27U, A29G, C30A, A31G
DNA 1: CAATCTGAATTCCGGTCTCCC
DNA 2: TGGTGGCTACGACGGGATT
B30: CCAGAGU (DNA:RNA)
RNA: B4 RNA with G26C, C27A, A28G, C30G, A31U
DNA 1: CAATCTGAATTCCGGTCTCCC
DNA 2: TGGTGGCTACGACGGGATT
B31: GUCCGAG (DNA:RNA)
RNA: B1 RNA with G27C, U28C, C29G, U30A, U31G
DNA 1: CAATCTGAATTCCGGTCTCCC
DNA 2: TGGTGGCTACGACGGGATT
B32: GUUUGUG (DNA:RNA)
RNA: B1 RNA with G27U, C29G, U31G
DNA 1: CAATCTGAATTCCGGTCTCCC
DNA 2: TGGTGGCTACGACGGGATT
B33: GAGUUGU (DNA:RNA)
RNA: B1 RNA with U26A, C29U, U30G
DNA 1: CAATCTGAATTCCGGTCTCCC
DNA 2: TGGTGGCTACGACGGGATT
B34: CGUUUUG (DNA:RNA)
RNA: B4 RNA with C27U, A28U, A29U, C30U, A31G
DNA 1: CAATCTGAATTCCGGTCTCCC
DNA 2: TGGTGGCTACGACGGGATT
B35: GUGUGUA (DNA:RNA)
RNA: B1 RNA with C29G, U31A
DNA 1: CAATCTGAATTCCGGTCTCCC
DNA 2: TGGTGGCTACGACGGGATT
B36: GAGUUUG (DNA:RNA)
RNA: B1 RNA with U26A, C29U, U31G
DNA 1: CAATCTGAATTCCGGTCTCCC
DNA 2: TGGTGGCTACGACGGGATT
B37: GUGUUUG (DNA:RNA)
RNA: B1 RNA with C29U, U31G
DNA 1: CAATCTGAATTCCGGTCTCCC
DNA 2: TGGTGGCTACGACGGGATT
B38: UUGUGUA (DNA:RNA)
RNA: B1 RNA with G25U, C29G, U31A
DNA 1: CAATCTGAATTCCGGTCTCCC
DNA 2: TGGTGGCTACGACGGGATT
B39: GUCGUGU (DNA:RNA)
RNA: B1 RNA with G27C, U28G, C29U, U30G
DNA 1: CAATCTGAATTCCGGTCTCCC
DNA 2: TGGTGGCTACGACGGGATT
B40: GUGUCGU (DNA:RNA)
RNA: B1 RNA with U30G
DNA 1: CAATCTGAATTCCGGTCTCCC
DNA 2: TGGTGGCTACGACGGGATT
B41: GUUGUGU (DNA:RNA)
RNA: B1 RNA with G27U, U28G, C29U, U30G
DNA 1: CAATCTGAATTCCGGTCTCCC
DNA 2: TGGTGGCTACGACGGGATT
B42: GUGUAUA (DNA:RNA)
RNA: B1 RNA with C29A, U31A
DNA 1: CAATCTGAATTCCGGTCTCCC
DNA 2: TGGTGGCTACGACGGGATT

Molecular target: T1, RBFOX1 RRM RbFoxmut (Fox-RRM*)
Assay: EMSA; HiTS-Eq, 1 nM pool, 10 min; buffer printed only for the single-RNA assays: 10 mM Tris pH 7.5, 150 mM NaCl, 3.4 mM EDTA, 0.001% NP-40, 30 C
Details: tags: His6 N-terminal (pET28a); label: 5' 32P
In short: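 A pool of RNA with 7 randomized nucleotides, 5′-radiolabelled and with DNA-annealed flanks, was equilibrated at 1 nM for 10 min in 50 µL with purified RbFox RRM, wild type or mutant, across increasing protein concentrations. Free RNA was separated by 8% native PAGE, excised, reverse-transcribed, barcoded by PCR and sequenced. Relative association constants were obtained from read-count changes of each RNA species versus the control reaction and normalised to the cognate motif.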

Row | Binder | binding signal
1 | B1 | 0.101 KA relative to UGCAUGU
2 | B2 | 0.0449 KA relative to UGCAUGU
3 | B3 | 0.0584 KA relative to UGCAUGU
4 | B4 | 0.102 KA relative to UGCAUGU
5 | B5 | 0.0832 KA relative to UGCAUGU
6 | B6 | 0.151 KA relative to UGCAUGU
7 | B7 | 0.0819 KA relative to UGCAUGU
8 | B8 | 0.109 KA relative to UGCAUGU
9 | B9 | 0.132 KA relative to UGCAUGU
10 | B10 | 0.146 KA relative to UGCAUGU
11 | B11 | 0.261 KA relative to UGCAUGU
12 | B12 | 0.101 KA relative to UGCAUGU
13 | B13 | 0.441 KA relative to UGCAUGU
14 | B14 | 0.396 KA relative to UGCAUGU
15 | B15 | 0.532 KA relative to UGCAUGU
16 | B16 | 0.188 KA relative to UGCAUGU
17 | B17 | 0.21 KA relative to UGCAUGU
18 | B18 | 0.709 KA relative to UGCAUGU
19 | B19 | 0.0973 KA relative to UGCAUGU
20 | B20 | 0.0965 KA relative to UGCAUGU
21 | B21 | 0.108 KA relative to UGCAUGU

Row | Binder | binding signal
22 | B22 | 0.0808 KA relative to UGCAUGU
23 | B23 | 0.0952 KA relative to UGCAUGU
24 | B24 | 0.0761 KA relative to UGCAUGU
25 | B25 | 0.0535 KA relative to UGCAUGU
26 | B26 | 0.0608 KA relative to UGCAUGU
27 | B27 | 0.118 KA relative to UGCAUGU
28 | B28 | 0.116 KA relative to UGCAUGU
29 | B29 | 0.146 KA relative to UGCAUGU
30 | B30 | 0.126 KA relative to UGCAUGU
31 | B31 | 0.129 KA relative to UGCAUGU
32 | B32 | 0.462 KA relative to UGCAUGU
33 | B33 | 0.138 KA relative to UGCAUGU
34 | B34 | 0.133 KA relative to UGCAUGU
35 | B35 | 0.371 KA relative to UGCAUGU
36 | B36 | 0.361 KA relative to UGCAUGU
37 | B37 | 0.68 KA relative to UGCAUGU
38 | B38 | 0.315 KA relative to UGCAUGU
39 | B39 | 0.187 KA relative to UGCAUGU
40 | B40 | 0.164 KA relative to UGCAUGU
41 | B41 | 0.224 KA relative to UGCAUGU
42 | B42 | 0.166 KA relative to UGCAUGU
